Read-out in assay [1]: CD69, CD69 (gene 969)
Description: BSK_SAg_CD69: BioMAP Diversity Plus: SAg Assay for CD69 Biomarker Activity (AID 2283089).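 For AC50: cell surface CD69 protein quantified by ELISA with fluorescence detection.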 Particulars: primary human HUVEC with PBMC; actives raise or lower the signal. The procedure, abridged: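 HUVEC co-cultured with PBMC were dosed with chemical, and CD69 was measured by ELISA with fluorescence read-out 24 h later. Bidirectional curve fitting used DMSO as negative control and activity baseline.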

Read-out in assay [2]: Monocyte Chemoattractant Protein-1 (MCP1), CCL2 (gene 6347)
Kind of assay: BSK_SAg_MCP1: BioMAP Diversity Plus: SAg Assay for Monocyte Chemoattractant Protein-1 (MCP1) Biomarker Activity (AID 2283090). Particulars: primary human HUVEC with PBMC; actives raise or lower the signal. The procedure, abridged: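 Values derive from bidirectional fitting of ELISA-measured MCP1 against DMSO controls. Readings were taken 24 h after dosing human vascular endothelial cells co-cultured with peripheral blood mononuclear cells under superantigen stimulation.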

Read-out in assay [3]: E-selectin (Homo sapiens) (UniProt P16581)
Kind of assay: BSK_SAg_Eselectin: BioMAP Diversity Plus: SAg Assay for Eselectin Biomarker Activity (AID 2283091). The conditions noted are these: primary human HUVEC with PBMC; actives raise or lower the signal. The procedure, abridged: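 Cell-surface E-selectin is read by ELISA at 24 h in the SAg co-culture of HUVEC and PBMC. Curves are fitted in both directions relative to DMSO. Parallel SRB total-protein staining tracks overt toxicity.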

Read-out in assay [4]: Monokine induced gamma interferon (MIG), CXCL9 (gene 4283)
Description: BSK_SAg_MIG: BioMAP Diversity Plus: SAg Assay for Monokine induced gamma interferon (MIG) Biomarker Activity (AID 2283092). Particulars: primary human HUVEC with PBMC; actives raise or lower the signal. An outline of the steps: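 HUVEC plus human PBMC co-culture, chemicals dosed and MIG (CXCL9) quantified by ELISA at 24 h. Bidirectional curve fitting against DMSO as negative control and baseline, so both gain and loss of signal count as activity.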

Assay [5] is described as follows: BSK_SAg_PBMCCytotoxicity: PBMC Cytotoxicity Assessment in the BioMAP Diversity Plus: SAg Assay (AID 2283093).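 For AC50: PBMC superantigen activated with SEB plus TSST-1 one hour after compound addition.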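 Note: PBMC viability measured as Alamar Blue reduction fluorescence at 546/580 nm; fitted both ways against DMSO so a hit may be loss or gain of signal.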 Particulars: primary human HUVEC with PBMC. The procedure, abridged: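 Alamar Blue reduction (6 h, ex/em 546/580 nm) read after 90 h culture of PBMC pre-dosed 1 h then stimulated with SEB plus TSST-1, 20 ng/mL each. Gain or loss of signal fitted relative to DMSO.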

Read-out in assay [6]: Interleukin-8 (IL8), CXCL8 (gene 3576)
Description: BSK_SAg_IL8: BioMAP Diversity Plus: SAg Assay for Interleukin-8 (IL8) Biomarker Activity (AID 2283094). The conditions noted are these: primary human HUVEC with PBMC; actives raise or lower the signal. An outline of the steps: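 Primary human endothelial cells with PBMC, exposed 24 h; IL-8 determined by ELISA, analysed bidirectionally relative to DMSO.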

Assay [7] is described as follows: BSK_SAg_Proliferation: Cell Proliferation Assessment in the BioMAP Diversity Plus: SAg Assay (AID 2283095).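 Note: relative cell number as total protein by SRB absorbance in sub-confluent culture.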 The conditions noted are these: primary human HUVEC with PBMC. The procedure, abridged: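 A human primary co-culture of umbilical vein endothelium and blood mononuclear cells receives compound; relative cell number is quantified at 96 h by SRB staining and 560 nm absorbance, with DMSO-referenced bidirectional curve fitting.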

The nature of assay [8]: BSK_SAg_SRB: Viability Assessment in the BioMAP Diversity Plus: SAg Assay (AID 2283096).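 Note: cells read one day after compound addition; hits may be either gain or loss of signal compared with DMSO.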 The conditions noted are these: primary human HUVEC with PBMC. An outline of the steps: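 SRB absorbance at 560 nm served as the viability read-out. Cells (HUVEC plus peripheral blood mononuclear cells) were TCA-fixed and stained 24 h post-dosing; activity fitted in both directions against DMSO controls.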

Assay [9] deals with human CYP2A6, CYP2A6 (gene 1548) (UniProt P11509). Kind of assay: NVS_ADME_hCYP2A6: NovaScreen (NVS) CYP450-related Enzyme Activity (ADME) Assay for human CYP2A6 (AID 2283099; active = hit-call score of the fitted dose curve at least 0.9, where 1 is the maximum). An outline of the steps:
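Compounds screened at 10 uM (duplicate) and, if active, titrated to a 20 uM top concentration against insect-cell-expressed CYP2A6. Loss of fluorescent product signal after 0.5 h, relative to acetonitrile baseline, indicates inhibition.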

In assay [10] the target is human CYP1A1, CYP1A1 (gene 1543) (UniProt P04798). Kind of assay: NVS_ADME_hCYP1A1: NovaScreen (NVS) CYP450-related Enzyme Activity (ADME) Assay for human CYP1A1 (AID 2283100; active = hit-call score of the fitted dose curve at least 0.9, where 1 is the maximum). The procedure, abridged: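 Chemicals were first tested in duplicate at 10 uM, and those passing a 30% inhibition threshold were rerun as concentration series topping at 20 uM. Fluorescence read-out of recombinant enzyme turnover after 1 h, relative to acetonitrile.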

Assay [11] deals with human CYP2B6, CYP2B6 (gene 1555) (UniProt P20813). Description: NVS_ADME_hCYP2B6: NovaScreen (NVS) CYP450-related Enzyme Activity (ADME) Assay for human CYP2B6 (AID 2283101; active = hit-call score of the fitted dose curve at least 0.9, where 1 is the maximum). An outline of the steps: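 Recombinant human CYP2B6 with fluorogenic substrate, read by fluorescence intensity 1 h after dosing. Primary screen in duplicate at 10 uM, actives followed in concentration series; signal loss relative to acetonitrile control.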

For assay [12], the target named is human CYP1A2, CYP1A2 (gene 1544) (UniProt P05177). Kind of assay: NVS_ADME_hCYP1A2: NovaScreen (NVS) CYP450-related Enzyme Activity (ADME) Assay for human CYP1A2 (AID 2283102; active = hit-call score of the fitted dose curve at least 0.9, where 1 is the maximum;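 for AC50: fluorescence from turnover of a fluorogenic substrate by recombinant insect-cell CYP1A2; potency for inhibition since loss of fluorescence marks reduced CYP1A2 activity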). The procedure, abridged: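 Enzyme activity of insect-cell-expressed human CYP1A2 measured by fluorescence 0.5 h after compound addition, relative to acetonitrile. Compounds first tested in duplicate at 10 uM, actives followed up in concentration series.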

The target in assay [13] is human CYP2C9, CYP2C9 (gene 1559) (UniProt P11712). Description: NVS_ADME_hCYP2C9: NovaScreen (NVS) CYP450-related Enzyme Activity (ADME) Assay for human CYP2C9 (AID 2283108; active = hit-call score of the fitted dose curve at least 0.9, where 1 is the maximum). The procedure, abridged:
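Fluorescence readout of CYP2C9 activity (SF9-expressed human enzyme) at 0.75 h. The primary screen used 10 uM in duplicate, with concentration-response follow-up for actives; acetonitrile was the negative control.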

“And” between values parts separate entries of the source, which are not always exact repeats. Equal entries are not always repeated. Records with an inconclusive call do not appear. A structure can be active in one record and inactive in another. The source made the active and inactive calls. Rule for the calls, unless noted: active = hit-call score of the fitted dose curve at least 0.9, where 1 is the maximum; inactive = score below 0.9.

For orientation: AC50 means the concentration at which the activity in the assay is half-maximal.

E-selectin (Homo sapiens), sequence (P16581 whole entry, looked up): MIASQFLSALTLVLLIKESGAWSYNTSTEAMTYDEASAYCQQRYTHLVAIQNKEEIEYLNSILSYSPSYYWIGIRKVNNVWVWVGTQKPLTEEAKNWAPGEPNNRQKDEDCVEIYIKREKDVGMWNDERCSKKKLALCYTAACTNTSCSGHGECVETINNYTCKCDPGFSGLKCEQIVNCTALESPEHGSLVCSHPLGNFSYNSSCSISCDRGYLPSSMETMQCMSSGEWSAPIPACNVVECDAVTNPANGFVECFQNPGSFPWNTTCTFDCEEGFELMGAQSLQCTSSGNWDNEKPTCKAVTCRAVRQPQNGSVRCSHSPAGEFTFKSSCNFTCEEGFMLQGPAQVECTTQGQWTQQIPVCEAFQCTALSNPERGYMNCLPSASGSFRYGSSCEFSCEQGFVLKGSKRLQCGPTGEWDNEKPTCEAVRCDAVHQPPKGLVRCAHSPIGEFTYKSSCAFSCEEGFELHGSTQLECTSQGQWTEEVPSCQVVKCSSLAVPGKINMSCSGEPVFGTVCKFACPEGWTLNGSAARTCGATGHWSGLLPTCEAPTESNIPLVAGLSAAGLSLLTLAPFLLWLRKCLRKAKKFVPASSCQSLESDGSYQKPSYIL
human CYP1A1, CYP1A1 (gene 1543), sequence (P04798 whole entry, looked up): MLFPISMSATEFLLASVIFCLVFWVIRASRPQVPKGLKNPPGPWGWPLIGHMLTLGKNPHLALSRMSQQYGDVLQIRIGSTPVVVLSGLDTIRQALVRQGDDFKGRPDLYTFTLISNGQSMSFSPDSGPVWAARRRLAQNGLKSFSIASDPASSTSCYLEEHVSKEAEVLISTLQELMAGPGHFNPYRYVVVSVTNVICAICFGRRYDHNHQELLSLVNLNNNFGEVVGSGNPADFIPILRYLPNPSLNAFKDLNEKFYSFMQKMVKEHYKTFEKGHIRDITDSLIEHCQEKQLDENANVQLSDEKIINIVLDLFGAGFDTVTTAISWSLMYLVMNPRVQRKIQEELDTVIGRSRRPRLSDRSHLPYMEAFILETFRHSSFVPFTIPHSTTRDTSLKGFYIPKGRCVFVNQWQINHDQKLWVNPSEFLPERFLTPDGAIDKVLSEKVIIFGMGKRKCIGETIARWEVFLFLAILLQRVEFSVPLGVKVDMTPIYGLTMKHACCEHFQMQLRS
human CYP2B6, CYP2B6 (gene 1555), sequence (P20813 whole entry, looked up): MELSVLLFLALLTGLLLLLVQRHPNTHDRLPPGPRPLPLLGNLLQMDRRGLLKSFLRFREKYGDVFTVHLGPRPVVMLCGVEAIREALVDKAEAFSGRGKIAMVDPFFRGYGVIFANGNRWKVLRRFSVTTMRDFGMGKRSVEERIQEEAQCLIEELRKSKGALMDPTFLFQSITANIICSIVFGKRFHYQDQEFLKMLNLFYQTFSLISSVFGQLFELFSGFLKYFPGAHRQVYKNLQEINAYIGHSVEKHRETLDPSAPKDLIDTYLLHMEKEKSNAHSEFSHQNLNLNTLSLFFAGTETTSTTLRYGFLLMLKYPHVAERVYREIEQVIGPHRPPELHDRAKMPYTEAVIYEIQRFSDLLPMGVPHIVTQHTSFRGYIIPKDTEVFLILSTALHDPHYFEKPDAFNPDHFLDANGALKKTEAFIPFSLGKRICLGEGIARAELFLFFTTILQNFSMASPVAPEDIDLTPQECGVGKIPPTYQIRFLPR
human CYP1A2, CYP1A2 (gene 1544), sequence (P05177 whole entry, looked up): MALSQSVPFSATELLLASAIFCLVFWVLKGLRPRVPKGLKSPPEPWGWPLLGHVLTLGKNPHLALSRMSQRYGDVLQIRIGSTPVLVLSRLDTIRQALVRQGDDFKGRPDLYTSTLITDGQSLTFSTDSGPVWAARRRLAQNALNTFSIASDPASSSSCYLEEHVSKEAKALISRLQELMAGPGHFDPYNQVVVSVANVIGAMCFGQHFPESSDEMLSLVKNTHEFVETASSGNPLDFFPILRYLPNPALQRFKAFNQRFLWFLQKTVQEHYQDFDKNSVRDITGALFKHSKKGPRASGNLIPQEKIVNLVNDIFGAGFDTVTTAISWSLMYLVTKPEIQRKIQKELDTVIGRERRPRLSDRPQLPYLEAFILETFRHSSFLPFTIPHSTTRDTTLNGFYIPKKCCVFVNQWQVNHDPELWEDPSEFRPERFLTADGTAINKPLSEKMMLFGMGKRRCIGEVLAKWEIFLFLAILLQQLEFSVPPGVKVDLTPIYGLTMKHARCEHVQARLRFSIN
human CYP2A6, CYP2A6 (gene 1548), sequence (P11509 whole entry, looked up): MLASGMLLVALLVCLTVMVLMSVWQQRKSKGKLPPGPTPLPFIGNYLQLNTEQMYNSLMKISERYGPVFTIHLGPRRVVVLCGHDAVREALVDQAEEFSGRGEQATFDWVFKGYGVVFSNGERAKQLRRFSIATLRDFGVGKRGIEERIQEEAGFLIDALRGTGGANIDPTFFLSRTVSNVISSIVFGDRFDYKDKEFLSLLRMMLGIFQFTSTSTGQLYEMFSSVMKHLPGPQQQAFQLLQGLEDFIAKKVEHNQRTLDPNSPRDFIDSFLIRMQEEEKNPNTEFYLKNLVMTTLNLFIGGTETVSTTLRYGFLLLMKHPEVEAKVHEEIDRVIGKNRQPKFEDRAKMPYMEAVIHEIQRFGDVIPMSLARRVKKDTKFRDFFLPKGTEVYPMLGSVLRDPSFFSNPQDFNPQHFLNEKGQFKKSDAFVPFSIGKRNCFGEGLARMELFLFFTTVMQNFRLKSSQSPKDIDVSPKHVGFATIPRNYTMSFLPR
human CYP2C9, CYP2C9 (gene 1559), sequence (P11712 whole entry, looked up): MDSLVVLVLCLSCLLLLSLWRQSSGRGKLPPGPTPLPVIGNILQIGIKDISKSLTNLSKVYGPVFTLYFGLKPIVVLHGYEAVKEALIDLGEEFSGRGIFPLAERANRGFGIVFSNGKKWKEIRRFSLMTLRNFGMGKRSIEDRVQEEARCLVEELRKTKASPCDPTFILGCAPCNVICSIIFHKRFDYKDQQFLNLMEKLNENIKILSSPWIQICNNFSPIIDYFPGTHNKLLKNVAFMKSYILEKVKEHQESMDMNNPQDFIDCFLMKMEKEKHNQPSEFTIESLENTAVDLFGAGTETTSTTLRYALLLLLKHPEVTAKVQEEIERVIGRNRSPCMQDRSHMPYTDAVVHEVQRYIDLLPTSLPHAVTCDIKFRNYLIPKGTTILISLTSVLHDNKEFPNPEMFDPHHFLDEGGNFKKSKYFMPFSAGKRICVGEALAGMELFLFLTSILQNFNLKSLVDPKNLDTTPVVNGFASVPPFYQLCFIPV

Consider `Oc1ccc(-c2ccccc2)cc1`, for which the outcome in assay [1], in [2], in [3], in [4], in assay [5] and in assay [6] was inactive. Moreover, the result in [7] and in [8] was inactive.
As to `COc1cc(-c2ccc(N)c(OC)c2)ccc1N`, the result in assay [1], in assay [2], in [4], in assay [5], in assay [6] and in assay [7] was inactive. Further, the outcome in assay [8], in assay [9] and in assay [12] was inactive. The AC50 in [3] was 11.8 µM (active); in assay [6], 7.64 µM (active); in assay [7], 11.8 µM (active); in assay [10], 3.13 µM (active) and 3.48 µM (active); in [11] it was 6.76 µM (active) and 3.92 µM (active); in assay [12], 1.27 µM (active). Besides, in assay [13], the AC50 is 7.03 µM (active).
As for `O=C(OC1CCCCC1)c1ccccc1C(=O)OC1CCCCC1`, the AC50 in assay [1] was 26.2 µM (active); in assay [2], 27.8 µM (active); in assay [3], 29.8 µM (active); in [4], 29.8 µM (active); in [5] it was 20.9 µM (active); in assay [6] it was 20.9 µM (active). The half-maximal activity concentration (AC50) was 17.3 µM (active) in assay [7] and 20.9 µM (active) in assay [8].
For `ClC(Cl)=C(Cl)C(Cl)=C(Cl)Cl`, the result in assay [1], in assay [2], in [3], in assay [4], in assay [6] and in assay [8] was inactive. Further, the AC50 in [5] was 33.1 µM (active); in assay [7], 31.7 µM (active).
As to `BrCCBr`, the outcome in [1], in assay [2], in [3], in assay [4], in [5] and in assay [6] was inactive. For the same compound, the outcome in [7] and in assay [8] was inactive.
For the compound `CN(C)N=O`, the result in assay [1], in assay [2], in assay [3], in assay [4], in assay [5] and in [6] was inactive. Further, the outcome in assay [7] and in assay [8] was inactive.
As to `O=C(O)C(Cl)(Cl)Cl`, the result in assay [1], in assay [2], in assay [3], in assay [4], in assay [5] and in [6] was inactive. The result in assay [7] and in [8] was inactive.
Turning to `COC(=O)Cc1ccccc1`, the result in assay [1], in [2], in assay [3], in [4], in assay [5] and in assay [6] was inactive. Moreover, the result in [7] and in [8] was inactive.
In the case of `CC(=O)OC(c1ccccc1)C(Cl)(Cl)Cl` (stereo not given), the AC50 is 14.2 µM (active) in [1], 20 µM (active) in [3] and 13.4 µM (active) in assay [6]. In addition, the result in assay [1], in [2], in assay [3], in [4], in [5] and in assay [6] was inactive. The outcome in [7] and in [8] was inactive.
For `CCSC(C)CC1CC(=O)C(C(CC)=NOC/C=C/Cl)=C(O)C1` (stereo not given), the result in assay [1], in assay [2], in assay [3], in [4], in assay [5] and in assay [6] was inactive. For the same compound, the outcome in [7] and in [8] was inactive.
Regarding `O=[N+]([O-])c1ccc2c3c(cccc13)CC2`, the outcome in assay [1], in assay [2], in [3], in assay [4], in assay [5] and in assay [6] was inactive. Moreover, the outcome in assay [7] and in assay [8] was inactive.
With `C=CC(=O)OCCCCCC(C)C`, the result in assay [1], in [2], in assay [3], in [4], in assay [5] and in assay [6] was inactive. The result in [7] and in [8] was inactive.
With `CCOP(=S)(OCC)SCCS(=O)(=O)CC`, the result in assay [1], in [2], in [3], in [4], in assay [5] and in [6] was inactive. The result in assay [7] and in assay [8] was inactive.
As for `CC(C)(OO)c1ccccc1`, the result in assay [1], in assay [2], in assay [3], in assay [4], in [5] and in [6] was inactive. Also, the result in assay [7] and in assay [8] was inactive.
With `CC(C)CCCCCCOC(=O)c1ccccc1C(=O)OCCCCCCC(C)C`, the outcome in assay [1], in assay [2], in assay [4], in assay [5], in [6] and in assay [7] was inactive. Further, the results for the AC50 in assay [3] and in assay [8] were 0.016 µM (active) and 0.206 µM (active), respectively.
In the case of `C=C(C)C(=O)[O][Sn]([CH2]CCC)([CH2]CCC)[CH2]CCC`, the concentration at half-maximal activity (AC50) in assay [1] was 0.148 µM (active); in assay [2], 0.352 µM (active); in [3] it was 0.147 µM (active); in [4] it was 0.148 µM (active); in assay [5], 0.236 µM (active); in assay [6], 0.31 µM (active). In addition, the AC50 is 0.188 µM (active) in [7] and 0.148 µM (active) in assay [8].
As to `CC(C)c1ccc(CO)cc1`, the outcome in [1], in assay [2], in [3], in assay [4], in assay [5] and in assay [6] was inactive. Moreover, the result in assay [7] and in assay [8] was inactive.
Consider `CCOP(=S)(OCC)Oc1nc(Cl)c(Cl)cc1Cl`, for which the AC50 in assay [1] was 20 µM (active); in assay [2], 30.1 µM (active); in [3], 28 µM (active); in assay [5], 34.3 µM (active); in assay [6] it was 20 µM (active); in assay [7], 34.4 µM (active). In addition, the result in [4] and in assay [8] was inactive.

(Values after PubChem BioAssay (EPA / NIEHS).)
